# Measured values: PubChem BioAssay AID602179 (National Center for Advancing Translational Sciences (NCATS), 2012)
# Screen size: about 390,000 compounds; about 360 (0.092%) were called active. The sample holds actives, similar compounds and a random draw of the others, so the mix is not that of the screen. The call rests on the fitted dose curve; in most records, active means well fitted inhibition curve with a large enough effect; inconclusive means small, poorly fitted or top-dose-only effect; inactive means no such curve, though single readings can be large or run the other way.
# Target: Isocitrate dehydrogenase [NADP] cytoplasmic (Homo sapiens) (UniProt O75874)
# Sequence (O75874 whole entry R132H, change not shown): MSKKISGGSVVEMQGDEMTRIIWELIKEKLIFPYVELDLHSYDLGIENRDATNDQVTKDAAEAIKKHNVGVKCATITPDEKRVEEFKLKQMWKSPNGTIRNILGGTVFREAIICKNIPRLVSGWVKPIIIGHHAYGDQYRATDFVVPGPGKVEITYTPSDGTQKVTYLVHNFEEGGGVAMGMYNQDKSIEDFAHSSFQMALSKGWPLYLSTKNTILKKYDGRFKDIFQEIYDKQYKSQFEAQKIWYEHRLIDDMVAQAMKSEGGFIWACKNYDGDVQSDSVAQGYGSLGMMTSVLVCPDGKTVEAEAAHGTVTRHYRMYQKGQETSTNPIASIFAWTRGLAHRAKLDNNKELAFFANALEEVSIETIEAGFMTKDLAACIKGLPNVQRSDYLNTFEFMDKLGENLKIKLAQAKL
# Experiment: qHTS for Inhibitors of mutant isocitrate dehydrogenase 1 (IDH1): qHTS; further: nearly all actives have a fitted effect of over 65% in size
# Settings: IDH1-R132H enzyme, NADPH consumption, diaphorase/resazurin fluorescence; series mostly up to 76.6 µM; activity change, negative = inhibition: at the top concentration
# Outline: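 IDH1-R132H (0.5 ug/mL dispensed) in pH 7.5 Tris buffer was preincubated 30 min with compound, then given a substrate mix of 0.016 mM NADPH and 2 mM alpha-KG for 80 min at room temperature; remaining NADPH was read by diaphorase/resazurin fluorescence.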
# On the % scale 0 is the no-effect control and ±100 the full control effect; potency means the concentration at half of the fitted maximal effect.
Structure (SMILES),"activity change, negative = inhibition",Potency
COC(=O)c1sc2ncccc2c1-n1c(C)ccc1C,-12.6% (inactive),
COc1ccc(CCNC(=O)c2ccc3c(c2)nc(C)n3-c2ccc(Br)cc2)cc1OC,6.54% (inactive),
COc1ccc(S(=O)(=O)c2c(Nc3ccc(C)cc3)sc(C(=O)c3ccc(C)cc3)c2N)cc1,-3.17% (inactive),
COc1ccccc1Nc1c2c(nc3ccc(NC(=O)/C=C/c4cc(OC)c(OC)c(OC)c4)cc13)CCCC2,1.05% (inactive),
Cc1ccc(CSc2nc3cccnc3n2Cc2ccc(C(=O)NC3CC3)cc2)cc1,0.151% (inactive),
CCc1ccc(N(CC)C(=O)CCn2cnc3onc(-c4ccc(F)cc4)c3c2=O)cc1,-16.8% (inactive),
Cc1ccc(Nc2nc3ccccc3nc2-n2nc(C)cc2C)c(Cl)c1,0% (inactive),
O=C(Cn1c(=O)n(-c2ccc(F)cc2)c(=O)c2sc3ccccc3c21)NC1CCCC1,5.77% (inactive),
Cc1ccc(-c2nnc(Nc3cccc(Br)c3)c3ccccc23)cc1S(=O)(=O)NCC1CCCO1 (stereo unspecified),-14.4% (inactive),
Cc1ccc(CNS(=O)(=O)c2ccc(C(=O)N(C)C)s2)cc1,0.733% (inactive),
COc1ccc(C(CCN(Cc2ccc(OC)c(OC)c2)C(=O)CCl)c2ccccc2)cc1 (stereo unspecified),,36.9 µM (active)
CCOc1cccc(NC(=O)c2ccc(F)c(S(=O)(=O)N(CC)c3cccc(C)c3)c2)c1,-1.16% (inactive),
O=C(CCn1c(=O)c2sccc2n(Cc2ccc(F)cc2)c1=O)NCc1ccc2c(c1)OCO2,-5.74% (inactive),
COc1ccc(CN(C(=O)CSc2nnc(-c3ccc(OC)c(OC)c3)o2)c2ccc(F)cc2)cc1,3.1% (inactive),
Cc1cc(N2CCN(c3cccc(C(F)(F)F)c3)CC2)n2nc(-c3ccccc3)nc2n1,-9.04% (inactive),
CCc1ccccc1NC(=O)Cc1ccc(NC(=O)N2CCCCc3ccccc32)cc1,9.63% (inactive),
CC(C)c1ccc(Cn2c(COc3ccccc3)nc3ccccc32)cc1,-0.67% (inactive),
O=C(CSc1nc(=O)[nH]c2c1CCCC2)Nc1cc(C(F)(F)F)ccc1Cl,1.58% (inactive),
O=C1N(Cc2ccccc2)c2ccc(Cl)cc2C1(O)c1c[nH]c2ccccc12 (stereo unspecified),7.28% (inactive),
COc1cc(C(=O)N(Cc2ccc(C(C)C)cc2)C2CCS(=O)(=O)C2)cc(OC)c1OC (stereo unspecified),8.8% (inactive),
COc1ccc(/C=C/c2nc(C#N)c(NCc3ccc(F)cc3)o2)cc1OC,4.01% (inactive),
COc1ccc(S(=O)(=O)NCc2cccn2Cc2cccc(C)c2)cc1,-0.432% (inactive),
COc1ccc(C(=O)Nc2ccc(-n3nncc3-c3ccccc3)cc2)cc1OC,-24.8% (inactive),
COc1ccc(Cl)cc1NC(=O)CSc1nc2ccccc2c2nc(-c3ccccc3)nn12,11.3% (inactive),
O=C(Nc1c(-c2ccc(F)cc2)nc2ccccn12)c1cccc(F)c1,-3.61% (inactive),
O=C(NCC(c1cccnc1)N1CCc2ccccc21)c1cccc(C(F)(F)F)c1 (stereo unspecified),-1.72% (inactive),
